From PubChem BioAssay AID1347426 (Functional Genomics Laboratory (NCATS/FGL), 2020)
Screen size: about 31,000 sequences; about 1,400 (4.5%) were called active. Only a selection was taken, and actives are over-represented in it overall. A number with no mark means an inactive call.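 How the source made its calls: active means median seed-adjusted z-score above 1 or below -1; inactive means the rest.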

Experiment: Novel Modifiers of Survival Motor Neuron (SMN) Protein: Gene Identification via Genome-wide siRNA Screen;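 further: luminescence tracks full-length SMN protein made from the SMN2 reporter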
Details: HEK293T SMN2-luciferase reporter, siRNA knockdown, 72 h; actives lie on both sides
Outline: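 HEK293T cells stably carrying an SMN2 promoter/splicing cassette–luciferase reporter were reverse-transfected with 1 pmol siRNA per well (druggable-genome library, 3 siRNAs per gene) and grown 72 h at 37 °C. Luminescence, normalized to negative-control siRNA and log10-transformed, was scored as MAD.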

**Q.** With GGAUACUCUGAUGAAGAUATT against GNAQ as the sequence, how does the median seed-adjusted z-score read?
**A.** Its median seed-adjusted z-score is -1.23 (active).

**Q.** For CGAGAAUGACUAUCUUCAATT against STK32C, which median seed-adjusted z-score is on record?
**A.** The median seed-adjusted z-score was -0.311.

**Q.** With GAAAAUUGCUCACUUUGAUTT against DAPK2 as the sequence, how does the median seed-adjusted z-score read?
**A.** Its median seed-adjusted z-score is 0.268.

**Q.** Which median seed-adjusted z-score does the source give for GGACCAUCCAGCUUCUGGATT against GALE here?
**A.** The median seed-adjusted z-score was -0.153.

**Q.** With CUGGCUACGUGAAUGUGCATT against ZDHHC12 as the sequence, how does the median seed-adjusted z-score read?
**A.** The median seed-adjusted z-score was -0.0312.

**Q.** Which median seed-adjusted z-score does the source give for GGAGGACAUCGACCAGAUATT against APBA1 here?
**A.** The median seed-adjusted z-score was 0.305.

**Q.** With GAUACUUUGCCGUCAAUUATT against CA5B as the sequence, how does the median seed-adjusted z-score read?
**A.** The median seed-adjusted z-score was 0.317.

**Q.** For AGAGCAACAUCAACAUUAUTT against TKTL1, which median seed-adjusted z-score is on record?
**A.** Its median seed-adjusted z-score is -0.495.

**Q.** Which median seed-adjusted z-score does the source give for GGAUCUGACAGACAAUGAUTT against ABCC3 here?
**A.** Its median seed-adjusted z-score is -0.549.

**Q.** For UAAUUGACCUGACCAGUUUTT against SLC30A8, which median seed-adjusted z-score is on record?
**A.** Its median seed-adjusted z-score is -0.767.

**Q.** With CACCCGCGCUCAUGAGAAATT against KLC2 as the sequence, how does the median seed-adjusted z-score read?
**A.** The median seed-adjusted z-score was 0.0706.

**Q.** For GAACUGUCGGCGGAACAUUTT against MFAP3L, which median seed-adjusted z-score is on record?
**A.** The median seed-adjusted z-score was 1.03 (active).

**Q.** For CAUUCGCAAAGGAUCGUGATT against PAPSS2, which median seed-adjusted z-score is on record?
**A.** The median seed-adjusted z-score was -0.201.

**Q.** With GGAUGAGAAGAGACGUAGATT against DNMT1 as the sequence, how does the median seed-adjusted z-score read?
**A.** Its median seed-adjusted z-score is 0.185.

**Q.** With AAGAAGAAGUGGACACUGATT against FGFRL1 as the sequence, how does the median seed-adjusted z-score read?
**A.** Its median seed-adjusted z-score is -0.111.

**Q.** Which median seed-adjusted z-score does the source give for GCAGGGCAUUUAUGGGACATT against KRT79 here?
**A.** The median seed-adjusted z-score was 0.338.

**Q.** With CCCUUAAACUCGAACCCAATT against HLX as the sequence, how does the median seed-adjusted z-score read?
**A.** The median seed-adjusted z-score was 0.379.

**Q.** Which median seed-adjusted z-score does the source give for GCUGGAAUCUAACAAUAGATT against ROCK2 here?
**A.** Its median seed-adjusted z-score is -0.149.

**Q.** For GGUCCCAGCUUGAAGAGAATT against CSTB, which median seed-adjusted z-score is on record?
**A.** Its median seed-adjusted z-score is 1.08 (active).

**Q.** With AGUCCUCGGUGAUGCGUGATT against LMNB2 as the sequence, how does the median seed-adjusted z-score read?
**A.** The median seed-adjusted z-score was -0.15.

**Q.** With CAACGAUAUUUGGAUAUCUTT against DPP8 as the sequence, how does the median seed-adjusted z-score read?
**A.** Its median seed-adjusted z-score is -0.0209.

**Q.** Which median seed-adjusted z-score does the source give for GCAAGAUGCAUGCUCAUGATT against ZNF142 here?
**A.** The median seed-adjusted z-score was 0.111.

**Q.** For CGAGUAUACAGUAUACAGATT against CHAF1B, which median seed-adjusted z-score is on record?
**A.** The median seed-adjusted z-score was 0.634.

**Q.** With GGUAUAAACGCGUCCAGCATT against MAFB as the sequence, how does the median seed-adjusted z-score read?
**A.** The median seed-adjusted z-score was 0.674.

**Q.** Which median seed-adjusted z-score does the source give for CAGUCGUCAUAAUACUGCATT against SMC4 here?
**A.** Its median seed-adjusted z-score is 0.646.

**Q.** Which median seed-adjusted z-score does the source give for CAACAGCAAUUACACCGAUTT against TMPRSS13 here?
**A.** Its median seed-adjusted z-score is 0.0584.

**Q.** Which median seed-adjusted z-score does the source give for CGCUGUCUCGGGAGAGAAATT against SFRS3 here?
**A.** The median seed-adjusted z-score was 2.74 (active).

**Q.** With CAACCUUUCACUGCAAUGATT against NAT8 as the sequence, how does the median seed-adjusted z-score read?
**A.** The median seed-adjusted z-score was -0.228.

**Q.** For CAGCUUUACGAGUAUGCAATT against HS6ST3, which median seed-adjusted z-score is on record?
**A.** The median seed-adjusted z-score was -0.405.

**Q.** With GCAACUUCGUGAGAUUACATT against COLEC12 as the sequence, how does the median seed-adjusted z-score read?
**A.** Its median seed-adjusted z-score is -1.04 (active).

**Q.** Which median seed-adjusted z-score does the source give for CGGAGAACAUUGUUGUUCUTT against TMTC2 here?
**A.** Its median seed-adjusted z-score is 0.0277.

**Q.** Which median seed-adjusted z-score does the source give for CGGGUGCACUACUACAUCUTT against GBGT1 here?
**A.** The median seed-adjusted z-score was 0.48.

**Q.** For GCACCAUUCUAACAAUGGATT against NANS, which median seed-adjusted z-score is on record?
**A.** The median seed-adjusted z-score was -1.54 (active).

**Q.** Which median seed-adjusted z-score does the source give for AGGAGAUCGUCGACCUGGUTT against TUBA3C here?
**A.** Its median seed-adjusted z-score is -0.0806.

**Q.** With CCAUGCUCGUGGUGCACAATT against B3GNT7 as the sequence, how does the median seed-adjusted z-score read?
**A.** Its median seed-adjusted z-score is -1.05 (active).

**Q.** For GGACUUUGCUGCCUAAAUUTT against PIP5K1A, which median seed-adjusted z-score is on record?
**A.** The median seed-adjusted z-score was 0.0924.

**Q.** Which median seed-adjusted z-score does the source give for GCAUGACCUCUGUAAGGGATT against ANK1 here?
**A.** Its median seed-adjusted z-score is -0.282.

**Q.** With GGGUACAAGUUACCUAAUATT against TDRD6 as the sequence, how does the median seed-adjusted z-score read?
**A.** The median seed-adjusted z-score was 0.

**Q.** Which median seed-adjusted z-score does the source give for GUCAUUUCUUUACCCAAGATT against NUDT5 here?
**A.** The median seed-adjusted z-score was 0.228.

**Q.** Which median seed-adjusted z-score does the source give for GCCUUGAACCUAGGACCAATT against PRAF2 here?
**A.** The median seed-adjusted z-score was -0.326.

**Q.** Which median seed-adjusted z-score does the source give for GGAACAUCUUUGUACCUAUTT against NARG1 here?
**A.** Its median seed-adjusted z-score is -1.02 (active).

**Q.** With CAGGGUCUAUGGUACCGUUTT against UBE3C as the sequence, how does the median seed-adjusted z-score read?
**A.** Its median seed-adjusted z-score is 0.0341.

**Q.** For CAACUUCUCCGUAGCAGAATT against AKT2, which median seed-adjusted z-score is on record?
**A.** The median seed-adjusted z-score was 0.

**Q.** For CCAACCUAAUUAUGGAGGATT against PCDHGB4, which median seed-adjusted z-score is on record?
**A.** Its median seed-adjusted z-score is 0.176.

**Q.** Which median seed-adjusted z-score does the source give for CAUGGUCCAUUAUUCGUGATT against ATP6V1A here?
**A.** The median seed-adjusted z-score was -0.0106.

**Q.** Which median seed-adjusted z-score does the source give for CUUCAUCUUUUACACCAUUTT against SLC35B2 here?
**A.** The median seed-adjusted z-score was -0.313.

**Q.** With GCAUCGAGAUCCACGAAGATT against PITPNM3 as the sequence, how does the median seed-adjusted z-score read?
**A.** The median seed-adjusted z-score was -0.0378.

**Q.** For GGAUGACAGUCUCAUUGCATT against GON4L, which median seed-adjusted z-score is on record?
**A.** The median seed-adjusted z-score was 0.116.

**Q.** With GUGUAGGGAUAGUUACCAATT against ZNF518A as the sequence, how does the median seed-adjusted z-score read?
**A.** Its median seed-adjusted z-score is -0.252.

**Q.** For GAAUUGACUUCUUGUCUAATT against RAB41, which median seed-adjusted z-score is on record?
**A.** The median seed-adjusted z-score was -0.534.

**Q.** Which median seed-adjusted z-score does the source give for CAACGAUGCUAGAAGAAUUTT against PCOLCE2 here?
**A.** Its median seed-adjusted z-score is -1.15 (active).

**Q.** For CAUGAUCUCCGGCUACCUATT against SLCO2B1, which median seed-adjusted z-score is on record?
**A.** Its median seed-adjusted z-score is 0.289.

**Q.** Which median seed-adjusted z-score does the source give for GGCACUAUUCUGCUAAGAATT against RAPGEF5 here?
**A.** The median seed-adjusted z-score was 0.529.

**Q.** With CAGCCCAAGUGUCGCCUUATT against PAX9 as the sequence, how does the median seed-adjusted z-score read?
**A.** Its median seed-adjusted z-score is -1.16 (active).

**Q.** With AGUUGUUGGAAUGACCUUATT against CLEC5A as the sequence, how does the median seed-adjusted z-score read?
**A.** Its median seed-adjusted z-score is -1.07 (active).

**Q.** Which median seed-adjusted z-score does the source give for GGGCUUUAAAUAUGAGAUUTT against GRID1 here?
**A.** Its median seed-adjusted z-score is 0.66.

**Q.** For GGCACAAUUUCAACUCCAUTT against GPR35, which median seed-adjusted z-score is on record?
**A.** The median seed-adjusted z-score was -1.46 (active).

**Q.** With GAAACUAUAUCCACAUCAATT against GIPR as the sequence, how does the median seed-adjusted z-score read?
**A.** The median seed-adjusted z-score was 0.475.

**Q.** Which median seed-adjusted z-score does the source give for AGAUCCUGUGGAUUAGAAATT against NEU4 here?
**A.** The median seed-adjusted z-score was -0.152.

**Q.** With GCAUUUCGCCUGACCAUUATT against SENP1 as the sequence, how does the median seed-adjusted z-score read?
**A.** Its median seed-adjusted z-score is 0.625.

**Q.** With GGAGUUGAUUUUAUGAUUATT against RAB30 as the sequence, how does the median seed-adjusted z-score read?
**A.** The median seed-adjusted z-score was 0.395.

**Q.** Which median seed-adjusted z-score does the source give for CUGCAAGACUUGGAGCUAATT against HDLBP here?
**A.** The median seed-adjusted z-score was -1.18 (active).

**Q.** For CCUUCGACCUCAAGAGACATT against OVOL1, which median seed-adjusted z-score is on record?
**A.** Its median seed-adjusted z-score is -0.0414.

**Q.** Which median seed-adjusted z-score does the source give for GCAUUUACACUGUAUAUUATT against POU4F2 here?
**A.** The median seed-adjusted z-score was 1.46 (active).

**Q.** For GGUUUGAAAUUCUAACAAATT against TXNDC6, which median seed-adjusted z-score is on record?
**A.** The median seed-adjusted z-score was 0.156.

**Q.** Which median seed-adjusted z-score does the source give for GAUCCAAGCUAAUAUGAGATT against TGM5 here?
**A.** The median seed-adjusted z-score was 0.0181.

**Q.** Which median seed-adjusted z-score does the source give for GCUACGAUCACAUUACGAATT against JARID1D here?
**A.** The median seed-adjusted z-score was 0.293.

**Q.** Which median seed-adjusted z-score does the source give for AGGUCUGGACGACAACUAUTT against MST1 here?
**A.** The median seed-adjusted z-score was -1.47 (active).

**Q.** Which median seed-adjusted z-score does the source give for GGAAUGAUACCAUACCGAATT against NUP93 here?
**A.** The median seed-adjusted z-score was 1.01 (active).
